# Source: PubChem BioAssay
# Most compounds without a hit are left out; they make up all but 10% or so of the library.
# Lmaj promast = Leishmania major promastigote growth inhibition. Leishmania major promastigotes, resazurin fluorescence viability. inhibition, % at 10 µM. 9% of 200,000 active. AID 1063; in the data active means inhibition above about 50%;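 further: promastigotes grown with compound for 44 hours at 28 °C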
# HCT116 bCat-KO = beta-catenin-lacking colon tumor cell growth suppression. 1.5% of 140,000 active. viability, % at 10 µM. HCT116 beta-catenin knockout viability, CellTiter-Glo, 60 h; active compounds read low;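 active means viability at or under a set limit, the compound median less 4 SD, cut at about 6% in these data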
# PTEN del growth = suppresses growth of cells with PTEN deletion; viability, % at 10 µM; 1.2% of 140,000 active; HCT116 PTEN-null viability, CellTiter-Glo, 60 h; active compounds read low; AID 827;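 active means viability at or below a set limit, 4 SD under the median of all tested compounds, cut at about 3.7% in these data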;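 further: PTEN knockout HCT116 line with beta catenin targeted HCT116 as companion control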
# ROMK mod = modulators of human ROMK potassium channel | AID 1918 | P48048 | Tet-inducible ROMK, thallium flux fluorescence; actives lie on both sides | 2% of 130,000 active | B-score at 10 µM;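 active means signal ratio slope over the read window, or its plate-corrected B-score, at least 3 SD from the plate mean, either direction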;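 further: B-score of the F/F0 ratio slope over 7 to 12 s after thallium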
# Insulin prom inh = TRM-6 insulin promoter activity inhibition. inhibition, % at 2 µM. AID 1273. 0.9% of 130,000 active. TRM-6 cells (human fetal islet line), insulin promoter-eGFP reporter, imaging; reporter expression induced with tamoxifen;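 active means inhibition above the mean plus 3 SD, with well images judged a real hit on visual review, cut at about 60% in these data, passing the limit was not always enough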
# p97 inhibitor = blocks human p97 ATPase activity | AID 1481 | recombinant p97 ATPase, Kinase-Glo ATP luminescence, 3 h | P55072 | 0.42% of 220,000 active | inhibition, % at 8 µM; in the data active means inhibition above about 15%
# Target sequence (P55072 whole entry, looked up): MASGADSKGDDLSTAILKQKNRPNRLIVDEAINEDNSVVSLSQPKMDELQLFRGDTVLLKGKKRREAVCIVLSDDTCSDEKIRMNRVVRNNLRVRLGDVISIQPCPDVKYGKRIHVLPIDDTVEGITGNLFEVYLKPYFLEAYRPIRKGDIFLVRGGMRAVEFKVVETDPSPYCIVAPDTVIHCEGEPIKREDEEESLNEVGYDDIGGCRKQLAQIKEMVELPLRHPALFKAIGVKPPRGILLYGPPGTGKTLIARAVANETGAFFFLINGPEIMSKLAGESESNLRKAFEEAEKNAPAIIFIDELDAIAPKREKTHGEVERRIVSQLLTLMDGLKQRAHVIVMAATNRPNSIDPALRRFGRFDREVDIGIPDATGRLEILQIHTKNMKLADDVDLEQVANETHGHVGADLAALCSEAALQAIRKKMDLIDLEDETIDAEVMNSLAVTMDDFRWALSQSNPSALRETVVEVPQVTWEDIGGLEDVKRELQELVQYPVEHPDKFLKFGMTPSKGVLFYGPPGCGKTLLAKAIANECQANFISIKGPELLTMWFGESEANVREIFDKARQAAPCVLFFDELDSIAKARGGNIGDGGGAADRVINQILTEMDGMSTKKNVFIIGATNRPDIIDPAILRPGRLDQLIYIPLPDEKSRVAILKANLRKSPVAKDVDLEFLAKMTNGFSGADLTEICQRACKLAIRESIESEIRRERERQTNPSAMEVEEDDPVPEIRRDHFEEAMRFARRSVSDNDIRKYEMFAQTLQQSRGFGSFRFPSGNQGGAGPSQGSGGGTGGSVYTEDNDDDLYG
# A number is an active result; i = inactive; nt = not tested or not shown.
SMILES,Lmaj promast,HCT116 bCat-KO,PTEN del growth,ROMK mod,Insulin prom inh,p97 inhibitor
COc1ccc(C(CC(=O)c2ccc(O)cc2)S(=O)(=O)c2ccc(C)cc2)cc1 (stereo unspecified),91,6.0,i,nt,i,i
CCc1ccc(CN2CCCC(CNS(=O)(=O)c3ccc(OC)cc3)C2)cc1 (stereo unspecified),84,nt,nt,i,nt,i
Cn1nc(NC(=O)C(F)(F)F)c2ncc(-c3ccc(Cl)cc3)nc21,nt,nt,nt,nt,nt,i
CC1=C(CC/C(C)=N/NC(N)=S)C(C)(C)CCC1,100.0,i,i,i,i,i
O=C(c1ccc(S(=O)(=O)Cc2cc(F)ccc2F)c([N+](=O)[O-])c1)N1CCCCC1,78,i,i,i,i,i
O=C(/C=C\c1ccccc1OC(=O)c1ccccc1F)c1cc2ccccc2o1,52,3.3,2.0,nt,nt,i
O=S(=O)(Nc1cccc2cccnc12)c1ccc(S(=O)(=O)N2CCCC2)cc1,99,i,3.8,i,nt,i
CCOC(=O)CSc1nc(NC#N)nc(N(CC)CC)n1,i,i,i,i,i,i
COc1ccc(NC(=S)N2C3CCC2CC(NC(=O)NC24CC5CC(CC(C5)C2)C4)C3)c(OC)c1 (stereo unspecified),i,i,i,nt,i,i
COc1ccccc1NC(=S)N(Cc1cccnc1)Cc1ccccc1Cl,77.0,nt,nt,i,nt,i
S=c1[nH]ncn1/N=C/c1ccccn1,i,i,i,i,i,i
COC(=O)c1cccc(Oc2cccc(Cl)n2)c1,i,nt,nt,i,nt,i
Cn1c(=O)c2c(nc(NCC3CCCO3)n2Cc2ccccc2)n(C)c1=O (stereo unspecified),i,i,i,i,81,i
CCN(CC)CCN1C(=O)C(O)=C(C(=O)c2cc3cccc(OC)c3o2)C1c1ccc(F)cc1 (stereo unspecified),nt,nt,nt,nt,nt,i
COc1cc(CN(C(=S)NCC(=O)NC2CCCC2)C2CCCC2)cc(OC)c1OC,i,i,i,i,i,i
CSc1ccc(CN2CCN(C(C)C)C(CCO)C2)cc1 (stereo unspecified),i,nt,nt,i,nt,i
COc1ccc(S(=O)(=O)NNC(=O)c2csc(-n3nc(C)cc3C(F)(F)F)n2)cc1,i,i,i,i,i,i
CCOc1cc(C=O)ccc1OCc1cc(=O)n2cc(C)ccc2n1,i,nt,nt,i,nt,i
O=C(Nc1ccccc1)c1ccc(Br)o1,i,i,i,i,i,i
O=C(COC(=O)c1ccc(F)cc1)Nc1cc(S(=O)(=O)N2CCOCC2)ccc1N1CCCC1,i,nt,nt,i,nt,i
O=C(C1CCCN(Cc2ccccc2F)C1)N1CCc2ccccc2C1 (stereo unspecified),nt,nt,nt,i,nt,i
COc1ccc(Nc2nc3c([nH]2)c(=O)[nH]c(=O)n3C)cc1,i,nt,nt,i,i,i
O=C(NC1CCCCC1)c1nc2c(nnn2Cc2ccccc2Cl)c(=O)[nH]1,i,i,i,i,i,i
CCCCc1nc2ccccc2c(=O)n1NC(=O)c1c(O)c2ccccc2n(C)c1=O,73,nt,nt,i,i,i
COc1cc(NC(c2ccccc2)c2ccccc2)cc(OC)c1OC,96,nt,nt,i,nt,i
SMILES,Lmaj promast,HCT116 bCat-KO,PTEN del growth,ROMK mod,Insulin prom inh,p97 inhibitor
COC(=O)[C@@]1(Cc2ccc(F)cc2)[C@H]2c3cc(C(=O)N(C)C)n(Cc4ccc(OC(F)(F)F)cc4)c3C[C@H]2CN1C(=O)c1ccccc1,83,i,i,i,i,i
CN(C(=O)COC(=O)c1ccc([N+](=O)[O-])cc1N)c1ccccc1,i,nt,nt,i,nt,i
O=C1OC(c2ccc(F)cc2)=C/C1=C\c1ccc([N+](=O)[O-])o1,100,nt,nt,i,i,i
O=C(N/N=C/c1cn(Cc2ccccc2)c2ccccc12)c1cccnc1,i,i,i,nt,i,i
COc1ccccc1NC(=O)c1cccc(NC(=O)c2ccco2)c1,88,i,i,nt,i,i
CCN(CC)S(=O)(=O)c1ccc2[nH]cc(C(=O)NCCC3=CCCCC3)c(=O)c2c1,81,i,i,i,i,i
Nc1cc(=O)[nH]c(=O)n1CC1CC1,i,i,i,i,i,i
C1=C(CCNCC2CC2)CCCC1,i,i,i,i,i,i
COc1ccccc1-c1cc(C(F)(F)F)nc(S(=O)(=O)CCCC(=O)Nc2cccnc2Cl)n1,i,nt,nt,i,73,i
COc1ccc(C)cc1NC(=O)NNC(=O)C1CCC(C(C)(C)C)CC1 (stereo unspecified),i,nt,nt,i,nt,i
O=C(NNC(=O)c1cc(-c2ccccc2)nc2ccccc12)Nc1cccc(Cl)c1,99,i,i,i,i,i
